The subject of test [1] is PRMT1 (protein arginine N-methyltransferase 1). Briefly: PRMT1 binders on small-molecule microarrays, primary screen, biochemical, small-molecule microarray, 635 nm fluorescence (AID 1088).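 Further: binding of Prmt1 protein to compounds spotted on small-molecule microarray slides.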 The conditions noted are these: small-molecule microarray binding, higher = more signal.
A short description of test [2]: yeast growth modulation, basal conditions, primary screen, YJM789 clinical isolate, OD600, 24 h (AID 1089).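 Further: growth of clinical yeast isolate S. cerevisiae YJM 789 seeded 1000 cells per well; test concentration not given here.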 The settings on record: S. cerevisiae YJM789 growth, higher = more signal, called active from +8 up or from −8 down.
Test [3] in a line: fission yeast growth modulation, primary screen, strain 972, OD600, 24 h, no modulator (AID 1090).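 Further: basal condition with compound alone and no growth modifier present; test concentration not given here.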 The conditions noted are these: S. pombe 972 growth, higher = more signal, called active from +8 up or from −8 down.
A short description of test [4]: S. cerevisiae growth modulation with rapamycin, primary screen, strain BY4716, OD600, 96 h (AID 1091). Further: test concentration not given here. The settings on record: higher = more signal, called active from +8 up or from −8 down.
The target of test [5] is Torsin-1A-interacting protein 2 (Homo sapiens) (UniProt Q8NFQ8). Put plainly: LULL1 binders on small-molecule microarray, primary screen, cell lysate, human LULL1 lysate, 635/667 nm fluorescence (AID 1092).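 Further: probe is lysate of COS7 cells overexpressing human LULL1; score merges per-feature 667 nm fluorescence with signal-to-noise.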 The settings on record: hLULL1 lysate binding, 635 nm fluorescence, higher = more signal.
Test [6] can be described thus: E. coli growth modulation, two-sided OD650, primary screen, E. coli filamentation project, strain DRC41, 24 h (AID 1093).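 Further: MC1000 strain lacking acrAB efflux and sulA so SOS filamentation is blocked; test concentration not given here.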 The settings on record: OD650, 24 h, higher = more signal, called active from +8 up or from −8 down.
A short description of test [7]: small-molecule microarray binders of probe aLefty2, primary screen, biochemical, biotinylated probe, 635/667 nm fluorescence (AID 1094).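 Further: score merges spot fluorescence near 667 nm with spot signal-to-noise ratio.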 The conditions noted are these: higher = more signal.
The subject of test [8] is Noggin (protein binding on small-molecule microarray). Put plainly: Noggin binders on small-molecule microarray, primary screen, biochemical, 635/667 nm fluorescence (AID 1095).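 Further: score merges 667 nm feature fluorescence with signal to noise over triplicate slides.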 The settings on record: 635 nm fluorescence, higher = more signal.
Test [9] concerns the target Neurogenic locus notch homolog protein 3 (Homo sapiens) (UniProt Q9UM47). Put plainly: NOTCH3 binders on small-molecule microarray, primary screen, biochemical, 635/667 nm fluorescence (AID 1096). The conditions noted are these: NOTCH3 binding, 635 nm fluorescence, higher = more signal.
Test [10] is described as follows: small-molecule microarray binders of probe aEGFR, primary screen, biochemical, biotinylated probe, 635/667 nm fluorescence (AID 1097).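 Further: probe is a biotinylated anti-EGFR antibody binding compounds printed on slides; score combines fluorescence near 667 nm and signal to noise of each spot.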 The conditions noted are these: higher = more signal.
Test [11] relates to Plasmodium falciparum Sir2 (PF13_0152, Sir2A). Put plainly: pfSir2 binders on small-molecule microarrays, primary screen, biochemical, small-molecule microarray, 635 nm fluorescence (AID 1098).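 Further: score merges spot fluorescence intensity with its signal-to-noise ratio.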 The conditions noted are these: small-molecule microarray binding, fluorescence 635 nm; higher = more signal.
The nature of test [12]: small-molecule microarray binders of probe aDKK1, primary screen, biochemical, biotinylated probe, 635/667 nm fluorescence (AID 1099).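 Further: score merges 667nm spot fluorescence with signal to noise across triplicate slides; reference of the scale not given here.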 The settings on record: higher = more signal.
A short description of test [13]: small-molecule microarray binders of probe aCHRDL2, primary screen, biochemical, biotinylated probe, 635/667 nm fluorescence (AID 1100). The conditions noted are these: higher = more signal.
A short description of test [14]: splicing luciferase reporter signal modulators, primary screen, spliceosome inhibition project, cell-based, HEK293, splice +/- reporter (AID 1101).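 Further: HEK293 cells carrying a splicing-competent luciferase reporter gene; test concentration not given here.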 The conditions noted are these: luminescence, 24 h, higher = more signal, called active from +8 up or from −8 down.
Test [15] addresses Fibroblast growth factor 10 (Homo sapiens) (UniProt O15520). Put plainly: FGF10 binders on small-molecule microarrays, primary screen, biochemical, small-molecule microarray, 635 nm fluorescence (AID 1102). The settings on record: FGF10 binding, fluorescence 635 nm, higher = more signal.
Test [16] concerns glycogen synthase kinase-3 (GSK3A per assay name; protocol says GSK3B). Briefly: GSK3 binders on small-molecule microarrays, primary screen, biochemical, small-molecule microarray, 635 nm fluorescence, GSK3A (AID 1103). Further: the record names both GSK3A and GSK3B. The conditions noted are these: small-molecule microarray binding, fluorescence 635 nm; higher = more signal.
In test [17] the target is Epidermal growth factor receptor (Homo sapiens) (UniProt P00533). Put plainly: EGFR binders on small-molecule microarrays, primary screen, biochemical, small-molecule microarray, 635 nm fluorescence (AID 1104).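 Further: score merges 667 nm emission intensity with spot signal to noise over triplicate slides.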 The settings on record: EGFR binding, higher = more signal.
Test [18] deals with Follistatin-related protein 3 (Homo sapiens) (UniProt O95633). Put plainly: FSTL3 binders on small-molecule microarrays, primary screen, biochemical, small-molecule microarray, 635 nm fluorescence (AID 1105).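 Further: score merges emission near 667 nm and signal to noise per printed spot across three slides.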 The conditions noted are these: FSTL3 binding, higher = more signal.
The target of test [19] is Dickkopf-related protein 1 (Homo sapiens) (UniProt O94907). Put plainly: DKK1 binders on small-molecule microarrays, primary screen, biochemical, small-molecule microarray, 635 nm fluorescence scan (AID 1106).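 Further: score merges emission near 667 nm with signal to noise over three replicate slides.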 The conditions noted are these: DKK1 binding, higher = more signal.
Test [20] relates to Inhibin beta A chain (activin A). Put plainly: INHBA (activin A) binders on microarrays, primary screen, biochemical, small-molecule microarray, 635 nm fluorescence scan (AID 1107).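 Further: mouse activin A protein probed at 4.33 µg/mL on printed slides; score merges bound-protein fluorescence near 667 nm with spot signal-to-noise.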 The conditions noted are these: small-molecule microarray binding, higher = more signal.

Active and inactive are the calls of the source.

Chain of Torsin-1A-interacting protein 2 (Homo sapiens) (Q8NFQ8 whole entry, looked up): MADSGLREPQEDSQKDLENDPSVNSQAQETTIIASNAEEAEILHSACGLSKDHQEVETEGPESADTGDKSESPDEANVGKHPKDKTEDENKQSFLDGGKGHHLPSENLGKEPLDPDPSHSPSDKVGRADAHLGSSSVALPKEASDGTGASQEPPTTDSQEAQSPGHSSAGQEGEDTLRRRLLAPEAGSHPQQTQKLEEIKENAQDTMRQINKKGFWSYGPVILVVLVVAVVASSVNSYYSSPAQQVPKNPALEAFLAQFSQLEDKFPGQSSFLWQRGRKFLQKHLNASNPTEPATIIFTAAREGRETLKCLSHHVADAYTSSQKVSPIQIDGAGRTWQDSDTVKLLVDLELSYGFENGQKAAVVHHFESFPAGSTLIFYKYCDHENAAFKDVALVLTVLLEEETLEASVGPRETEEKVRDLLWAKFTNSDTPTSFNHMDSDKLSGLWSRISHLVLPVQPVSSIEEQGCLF
Chain of Epidermal growth factor receptor (Homo sapiens) (P00533 whole entry, looked up): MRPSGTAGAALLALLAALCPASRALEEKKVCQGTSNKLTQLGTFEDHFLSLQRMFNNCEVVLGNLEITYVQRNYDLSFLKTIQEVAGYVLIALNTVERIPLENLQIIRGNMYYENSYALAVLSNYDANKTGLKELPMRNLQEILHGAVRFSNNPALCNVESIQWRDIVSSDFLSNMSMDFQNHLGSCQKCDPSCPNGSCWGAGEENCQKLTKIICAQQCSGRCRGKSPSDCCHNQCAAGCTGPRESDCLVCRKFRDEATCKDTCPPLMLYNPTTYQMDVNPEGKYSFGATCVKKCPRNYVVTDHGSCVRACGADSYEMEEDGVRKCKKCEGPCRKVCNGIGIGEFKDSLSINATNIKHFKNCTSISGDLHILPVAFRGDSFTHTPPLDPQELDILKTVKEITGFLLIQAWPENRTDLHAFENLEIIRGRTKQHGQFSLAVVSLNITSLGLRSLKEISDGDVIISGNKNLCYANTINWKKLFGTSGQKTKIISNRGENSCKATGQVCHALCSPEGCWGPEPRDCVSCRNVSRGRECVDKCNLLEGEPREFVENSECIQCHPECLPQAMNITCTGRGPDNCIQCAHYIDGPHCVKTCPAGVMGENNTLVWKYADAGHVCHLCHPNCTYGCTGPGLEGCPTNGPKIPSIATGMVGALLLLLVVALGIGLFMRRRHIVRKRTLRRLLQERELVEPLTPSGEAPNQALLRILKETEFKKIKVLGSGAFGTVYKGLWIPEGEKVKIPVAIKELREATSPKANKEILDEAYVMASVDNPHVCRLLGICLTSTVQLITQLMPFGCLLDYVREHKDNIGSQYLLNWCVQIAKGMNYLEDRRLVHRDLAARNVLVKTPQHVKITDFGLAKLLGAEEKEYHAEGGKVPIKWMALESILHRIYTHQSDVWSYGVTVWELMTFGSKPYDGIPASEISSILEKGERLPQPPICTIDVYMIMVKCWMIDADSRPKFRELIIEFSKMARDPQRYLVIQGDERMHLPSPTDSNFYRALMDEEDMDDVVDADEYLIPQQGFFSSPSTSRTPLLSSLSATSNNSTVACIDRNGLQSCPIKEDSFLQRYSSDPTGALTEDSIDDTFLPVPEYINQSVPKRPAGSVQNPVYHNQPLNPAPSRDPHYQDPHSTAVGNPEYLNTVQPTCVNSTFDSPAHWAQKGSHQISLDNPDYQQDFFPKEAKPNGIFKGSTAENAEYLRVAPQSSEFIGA
Chain of Dickkopf-related protein 1 (Homo sapiens) (O94907 whole entry, looked up): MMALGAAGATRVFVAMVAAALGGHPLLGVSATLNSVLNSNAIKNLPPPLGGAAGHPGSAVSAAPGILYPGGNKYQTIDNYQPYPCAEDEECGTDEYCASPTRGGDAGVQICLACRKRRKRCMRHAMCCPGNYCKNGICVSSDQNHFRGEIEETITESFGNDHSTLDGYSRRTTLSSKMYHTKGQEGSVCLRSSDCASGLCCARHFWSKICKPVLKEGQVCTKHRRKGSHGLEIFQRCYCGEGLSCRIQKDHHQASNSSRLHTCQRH
Chain of Neurogenic locus notch homolog protein 3 (Homo sapiens) (Q9UM47 whole entry, looked up): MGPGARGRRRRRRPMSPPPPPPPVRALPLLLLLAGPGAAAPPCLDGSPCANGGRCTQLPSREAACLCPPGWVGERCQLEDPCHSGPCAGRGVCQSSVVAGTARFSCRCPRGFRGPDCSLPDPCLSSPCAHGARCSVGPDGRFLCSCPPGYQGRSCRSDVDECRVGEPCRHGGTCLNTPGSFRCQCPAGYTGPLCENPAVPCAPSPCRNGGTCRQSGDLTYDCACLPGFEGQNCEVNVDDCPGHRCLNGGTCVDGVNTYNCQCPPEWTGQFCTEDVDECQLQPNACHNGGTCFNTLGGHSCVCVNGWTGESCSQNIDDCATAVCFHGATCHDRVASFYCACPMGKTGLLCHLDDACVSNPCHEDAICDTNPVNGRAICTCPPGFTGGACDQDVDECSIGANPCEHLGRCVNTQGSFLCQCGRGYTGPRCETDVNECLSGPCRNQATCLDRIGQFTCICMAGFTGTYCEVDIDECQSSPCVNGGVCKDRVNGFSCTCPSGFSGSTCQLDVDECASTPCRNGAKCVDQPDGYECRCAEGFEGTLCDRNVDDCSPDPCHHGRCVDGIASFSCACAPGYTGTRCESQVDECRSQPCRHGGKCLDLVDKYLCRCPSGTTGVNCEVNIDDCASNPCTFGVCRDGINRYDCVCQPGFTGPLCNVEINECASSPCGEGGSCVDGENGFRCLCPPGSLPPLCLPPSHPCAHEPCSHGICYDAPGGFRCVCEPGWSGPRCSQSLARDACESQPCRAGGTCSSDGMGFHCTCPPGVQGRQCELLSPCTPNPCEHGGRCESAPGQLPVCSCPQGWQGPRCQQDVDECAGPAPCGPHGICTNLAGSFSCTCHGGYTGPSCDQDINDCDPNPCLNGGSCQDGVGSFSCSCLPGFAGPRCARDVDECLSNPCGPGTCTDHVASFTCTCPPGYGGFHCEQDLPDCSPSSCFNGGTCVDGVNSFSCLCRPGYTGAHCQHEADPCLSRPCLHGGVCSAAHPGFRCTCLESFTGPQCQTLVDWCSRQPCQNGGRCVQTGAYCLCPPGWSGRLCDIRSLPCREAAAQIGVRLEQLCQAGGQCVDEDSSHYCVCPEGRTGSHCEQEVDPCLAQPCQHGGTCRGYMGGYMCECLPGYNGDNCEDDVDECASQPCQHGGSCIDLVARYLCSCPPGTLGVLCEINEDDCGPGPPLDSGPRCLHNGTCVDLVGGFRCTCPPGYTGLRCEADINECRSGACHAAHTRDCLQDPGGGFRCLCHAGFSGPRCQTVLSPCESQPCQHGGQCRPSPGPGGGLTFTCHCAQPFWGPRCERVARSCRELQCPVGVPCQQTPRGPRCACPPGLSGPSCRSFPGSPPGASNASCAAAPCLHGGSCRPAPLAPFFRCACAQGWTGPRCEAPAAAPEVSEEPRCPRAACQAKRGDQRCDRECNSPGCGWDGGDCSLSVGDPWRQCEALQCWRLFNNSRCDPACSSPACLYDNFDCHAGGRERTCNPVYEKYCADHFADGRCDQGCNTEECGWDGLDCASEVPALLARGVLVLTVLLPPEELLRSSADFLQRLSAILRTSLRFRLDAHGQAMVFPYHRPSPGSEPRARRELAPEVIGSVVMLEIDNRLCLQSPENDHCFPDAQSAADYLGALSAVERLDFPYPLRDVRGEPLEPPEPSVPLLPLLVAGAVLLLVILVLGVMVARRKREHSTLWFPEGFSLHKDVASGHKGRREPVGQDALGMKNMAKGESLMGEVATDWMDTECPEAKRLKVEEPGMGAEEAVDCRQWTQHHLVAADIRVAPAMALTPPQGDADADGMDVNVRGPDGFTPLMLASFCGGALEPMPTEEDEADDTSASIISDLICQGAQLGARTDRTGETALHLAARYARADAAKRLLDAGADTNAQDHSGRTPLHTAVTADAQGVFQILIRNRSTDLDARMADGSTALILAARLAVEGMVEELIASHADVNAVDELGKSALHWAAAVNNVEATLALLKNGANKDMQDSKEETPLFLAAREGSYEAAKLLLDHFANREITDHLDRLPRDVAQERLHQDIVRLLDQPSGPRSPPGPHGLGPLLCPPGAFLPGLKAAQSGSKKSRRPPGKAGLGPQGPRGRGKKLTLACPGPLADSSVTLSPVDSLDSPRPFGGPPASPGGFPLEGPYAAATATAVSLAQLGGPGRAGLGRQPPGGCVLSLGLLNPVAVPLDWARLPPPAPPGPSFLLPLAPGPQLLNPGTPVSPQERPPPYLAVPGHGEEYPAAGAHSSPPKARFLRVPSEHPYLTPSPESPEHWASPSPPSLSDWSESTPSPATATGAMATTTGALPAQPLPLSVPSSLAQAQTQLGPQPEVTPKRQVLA
Chain of Follistatin-related protein 3 (Homo sapiens) (O95633 whole entry, looked up): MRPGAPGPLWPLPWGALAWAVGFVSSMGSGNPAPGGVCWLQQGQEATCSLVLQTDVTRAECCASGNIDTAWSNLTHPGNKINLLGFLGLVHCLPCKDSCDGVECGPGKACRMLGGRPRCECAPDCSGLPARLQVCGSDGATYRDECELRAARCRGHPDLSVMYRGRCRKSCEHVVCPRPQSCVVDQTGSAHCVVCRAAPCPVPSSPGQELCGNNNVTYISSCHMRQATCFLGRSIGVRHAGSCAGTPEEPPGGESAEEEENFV
Chain of Fibroblast growth factor 10 (Homo sapiens) (O15520 whole entry, looked up): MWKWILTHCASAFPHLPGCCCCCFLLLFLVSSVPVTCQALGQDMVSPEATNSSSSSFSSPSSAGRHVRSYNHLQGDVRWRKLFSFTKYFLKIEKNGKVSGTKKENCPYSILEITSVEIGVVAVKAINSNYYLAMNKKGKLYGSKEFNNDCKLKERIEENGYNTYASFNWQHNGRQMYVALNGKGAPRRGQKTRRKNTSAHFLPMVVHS

Turning to `CCOC(=O)CCN1C(=O)[C@H]2[C@H]3[C@H](O)C=CC(=O)[C@@H]3CC[C@H]2C1=O`, the composite z-score is 0.0492 in test [1]; 0.215 in test [5]; -0.239 in [7]; 0.641 in test [8]; 0.629 in test [9]; 0.0439 in [10]. Besides, the composite z-score is 0.0705 in test [11]; -0.222 in test [12]; -0.437 in [13]; 0.605 in [15]; 0.323 in [16]; 0.678 in test [17]. For the same molecule, the composite z-score in test [18] was 0.518; in [19], 0.541; in [20], -0.0901. For the same molecule, the z-score in test [2] was 0.595 (inactive); in [3], 0.361 (inactive); in test [4], 1.42 (inactive); in test [6], 0.399 (inactive); in [14] it was -0.173 (inactive).
With `COCCOC(=O)N1C(=O)[C@@]2(c3cc(C#CC4(O)CCCCCC4)ccc31)[C@H](c1ccc(OCCO)cc1)N1[C@H](c3ccccc3)[C@H](c3ccccc3)OC(=O)[C@H]1[C@@H]2C(=O)NC[C@H](O)c1ccccc1`, the composite z-score in [1] was 1.55; in [5], 2.87; in test [7], -0.0212; in test [8] it was 0.816; in test [9] it was 1.03; in [10], -0.0555. Moreover, the composite z-score in test [11] amounted to 0.933; in [12], 0.0678; in test [13], 0.389; in [15] it was 1.18; in [16] it was 1.29; in test [17], 0.258. The composite z-score in [18] was 0.432; in test [19], 0.208; in [20], 0.527. The z-score in test [2] was 2.19 (inactive); in [3], 0.874 (inactive); in test [4] it was 6.86 (inactive); in test [6], 1.6 (inactive); in test [14], -0.268 (inactive).
As to `CCOC(=O)CCN1C(=O)[C@H]2[C@H]3[C@H](O)[C@H](O)CC(=NOCc4ccccc4)[C@@H]3CC[C@H]2C1=O`, the composite z-score in test [1] was 0.454; in [5] it was 0.175; in test [7] it was -0.147; in [8], 0.676; in test [9], 1; in test [10] it was -0.0597. Besides, the composite z-score in test [11] was 0.174; in test [12], -0.206; in [13], -0.608; in test [15], 0.526; in test [16], 0.597; in [17], 0.641. Moreover, the results for the composite z-score in [18], in test [19] and in [20] were 0.749, 0.4 and 0.0727, respectively. Also, the z-score in test [2] is -0.14 (inactive); in [3], 0.116 (inactive); in test [4], -0.664 (inactive); in test [6], -0.961 (inactive); in [14], 0.0671 (inactive).
Turning to `C#CCCCON=C1C[C@@H](O)[C@@H](O)[C@@H]2[C@@H]3C(=O)N(Cc4ccccc4)C(=O)[C@@H]3CC[C@H]12`, the composite z-score in test [1] is 0.0491; in test [5], -0.172; in test [7], -0.0294; in [8] it was 0.407; in test [9], 0.297; in test [10], -0.102. In addition, the composite z-score was 1.43 in test [11]; -0.369 in [12]; -0.417 in test [13]; 0.388 in [15]; 0.147 in [16]; 1.03 in test [17]. The composite z-score worked out at 0.29 in test [18], 0.525 in test [19] and 0.269 in [20]. Moreover, the z-score was -0.609 (inactive) in test [2]; -0.216 (inactive) in test [3]; -1.49 (inactive) in test [4]; -0.0603 (inactive) in test [6]; -0.658 (inactive) in [14].
`NCCCCCNC(=O)[C@@H]1C[C@@H]2C(=O)N3CCC[C@H]3C(=O)N2[C@@H]1c1cccc(OCCO)c1`: the composite z-score amounted to 1.35 in test [1]; 1.41 in test [5]; 0.948 in test [7]; 0.989 in test [8]; 0.613 in [9]; 0.364 in [10]. The composite z-score in test [11] was found to be 0.963; in [12], 1.61; in test [13], 0.948; in [15], 0.506; in [16], 0.821; in test [17], 0.515. The composite z-score came to 0.984 in [18], 1.17 in [19] and 1.63 in test [20]. Moreover, the z-score in test [2] was -0.486 (inactive); in test [3] it was -0.703 (inactive); in [4] it was -0.652 (inactive); in test [6], -0.104 (inactive); in test [14], -0.298 (inactive).
For `CC(C)=NOCc1cccc(-c2cc(-c3ccccc3)no2)c1`, the composite z-score was 1.27 in test [1]; 1.18 in [5]; -0.0375 in test [7]; 0.7 in test [8]; 0.881 in test [9]; 0.161 in test [10]. Moreover, the composite z-score in [11] is 0.379; in test [12] it was -0.208; in test [13], -0.609; in [15] it was 0.637; in test [16], 0.787; in [17], -0.137. Also, the figures for the composite z-score in test [18], in test [19] and in test [20] were 0.597, 0.494 and -0.21, respectively. Moreover, the z-score in test [2] was -0.366 (inactive); in [3], -21 (active); in [4], -0.442 (inactive); in [6] it was 0.533 (inactive); in [14], 0.342 (inactive).
Take `C#CCCCON=C1C[C@@H](O)[C@@H](O)[C@@H]2[C@@H]3C(=O)N(c4cccc(Oc5ccccc5)c4)C(=O)[C@@H]3CC[C@@H]12`: the composite z-score was 0.678 in test [1]; 2.51 in test [5]; -0.0961 in test [7]; 0.376 in test [8]; 1.1 in test [9]; 0.0675 in [10]. Moreover, the composite z-score in [11] was 0.632; in test [12], -0.178; in [13], 0.0505; in test [15], 0.985; in test [16], 0.548; in test [17], 0.213. Besides, the composite z-score in test [18] was 0.802; in [19], -0.0498; in [20], -0.211. In addition, the z-score in test [2] was 0.71 (inactive); in test [3] it was 0.329 (inactive); in test [4] it was -0.426 (inactive); in [6] it was 0.303 (inactive); in test [14], -0.417 (inactive).
Regarding `O=C(CS)NCCCCCNC(=O)[C@H]1C[C@H]2C(=O)N3CCC[C@H]3C(=O)N2[C@H]1c1cccc(OCCO)c1`, the composite z-score was 1.53 in [1]; 2.7 in test [5]; 0.0124 in test [7]; 1.76 in test [8]; 1.1 in [9]; -0.0025 in test [10]. Also, the composite z-score in [11] turned out to be 1.17; in test [12] it was 0.0187; in [13] it was 0.367; in test [15], 1.35; in [16], 1.32; in test [17], 0.194. Moreover, the composite z-score in test [18] turned out to be 1.41; in test [19] it was 1.57; in test [20] it was 1.3. Also, the z-score was 0.436 (inactive) in [2]; -0.723 (inactive) in test [3]; -0.173 (inactive) in test [4]; 0.146 (inactive) in test [6]; 0.378 (inactive) in [14].
As for `CCCNC(=O)OC[C@H]1O[C@H](CCON=CC[C@@H]2C=C[C@H](OC(C)=O)[C@@H](COC(C)=O)O2)C=C[C@@H]1Oc1ccc(OC)cc1`, the composite z-score in test [1] is 1.18; in test [5], 0.667; in [7], -0.0159; in test [8], 0.643; in test [9], 0.249; in [10], 0.0486. Also, the composite z-score in test [11] is 0.46; in test [12], -0.0927; in test [13], -0.412; in test [15], 0.817; in [16] it was 0.524; in [17] it was 0.492. The composite z-score worked out at 0.759 in test [18], 0.537 in [19] and 0.434 in test [20]. Also, the z-score in [2] is -0.704 (inactive); in test [3], 0.115 (inactive); in test [4], 0.023 (inactive); in [6], 0.457 (inactive); in test [14], 0.599 (inactive).
